From PubChem BioAssay AID624330 (Southern Research Specialized Biocontainment Screening …, 2012) come the findings set out here.

“And” between values parts separate entries of the source, which are not always exact repeats. Equal values may be shown once. The campaign covered roughly 340,000 compounds. About 2,100 (0.62%) were called active.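 How the source made its calls: active means first-screen hits whose inhibition reached a set limit at any dose in the follow-up dose series; inconclusive means inhibition above the set first-screen limit but never retested; inactive means the rest.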 These entries were drawn from the full list. Measured potencies and affinities stand elsewhere.

In the assay the target is Rac GTPase-activating protein 1 (Homo sapiens) (UniProt Q9H0H5). The assay can be described thus: MgcRacGAP GTPase-activating activity inhibitors, confirmation, biochemical, ADP Hunter fluorescence, primary and confirmatory (AID 624330).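 Further: fluorescence reports GDP produced by GAP-driven GTP hydrolysis.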 To be noted: MgcRacGAP-stimulated Rac1 GTP hydrolysis, at 30 µM, stronger effect = higher value, GST-tagged Rac1 F28L mutant substrate.
Chain of Rac GTPase-activating protein 1 (Homo sapiens) (Q9H0H5 whole entry, looked up): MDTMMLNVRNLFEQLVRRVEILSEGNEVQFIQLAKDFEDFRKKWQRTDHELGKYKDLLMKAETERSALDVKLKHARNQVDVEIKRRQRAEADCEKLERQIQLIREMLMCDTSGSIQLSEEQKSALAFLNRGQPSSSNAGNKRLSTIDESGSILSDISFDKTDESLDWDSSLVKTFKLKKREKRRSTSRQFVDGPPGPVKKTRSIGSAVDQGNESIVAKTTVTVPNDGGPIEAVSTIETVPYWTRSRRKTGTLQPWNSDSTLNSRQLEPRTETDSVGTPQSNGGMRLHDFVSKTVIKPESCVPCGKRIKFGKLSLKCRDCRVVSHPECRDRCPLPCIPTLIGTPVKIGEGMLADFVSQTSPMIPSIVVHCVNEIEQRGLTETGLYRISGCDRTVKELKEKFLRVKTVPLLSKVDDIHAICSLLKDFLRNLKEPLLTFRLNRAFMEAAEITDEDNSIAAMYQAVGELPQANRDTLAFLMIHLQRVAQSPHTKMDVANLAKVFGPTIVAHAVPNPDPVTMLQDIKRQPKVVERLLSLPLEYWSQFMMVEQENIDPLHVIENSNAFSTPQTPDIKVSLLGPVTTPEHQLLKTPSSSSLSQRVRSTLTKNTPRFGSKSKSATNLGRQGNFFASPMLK
Usually inhibition stands for the drop in the measured response relative to a control, in per cent. Regarding `O=S(=O)(c1cccc(S(=O)(=O)N2CCCC2)c1)N1CCCCC1`, the inhibition was -4.65% (inactive).

Consider `O=C(COC(=O)/C=C/c1cccc(C(F)(F)F)c1)NC(c1ccccc1)c1ccccc1`, for which the inhibition was -0.08% (inactive).

Turning to `Cc1oc2ccccc2c1-c1cn2c(n1)SCC2`, the inhibition is 18.1% (inactive).

On to `COC(=O)c1[nH]c(C)c(/C(O)=C2\C(=O)C(=O)N(CCN(C)C)C2c2ccccc2OC)c1C` (centres undefined), for which the inhibition was -0.13% (inactive).

As to `CC(C)(C)OC(=O)NCC(=O)NCC(=O)OCc1ccccc1`, the inhibition was 4.89% (inactive).

In the case of `CC1(c2cccc(Br)c2)NC(=O)N(CC(=O)Nc2ccc3c(c2)OCO3)C1=O` (centres undefined), the inhibition was 8.04% (inactive).

`NS(=O)(=O)c1ccc(CCNCc2cc(Br)ccc2OCc2ccccc2F)cc1`: the inhibition is 1.51% (inactive).

Regarding `COCC1CCCCN1Cc1cn[nH]c1-c1ccc(OC)cc1OC` (centres undefined), the inhibition was -6.12% (inactive).

Take `CC(NC(=O)COC(=O)c1cc(=O)c2ccccc2o1)c1ccccc1` (centres undefined): the inhibition is 2.31% (inactive).

On to `OCC1(CC2CCCCO2)CCN(C/C=C/c2ccccc2)CC1` (centres undefined), for which the inhibition was 1.66% (inactive).

In the case of `COc1ccccc1/C=C/CN1CCC(Oc2ccc(C(=O)N3CCCC3)cc2)CC1`, the inhibition is 7.28% (inactive).

Regarding `COc1ccc(/C=C/CN2CCC(Oc3ccc(C(=O)N4CCCCC4)cc3)CC2)cc1`, the inhibition was 7.82% (inactive).

On to `COc1cccc(CN2CCC(CO)(CC3CCCCO3)CC2)c1` (centres undefined), for which the inhibition is 10.7% (inactive).

`O=C(NCC1CCCO1)c1ccccc1-c1nc(-c2ccc(Cl)cc2)no1` (centres undefined): the inhibition was 10.3% (inactive).

For the compound `CC(C)(C)NC(=O)NC(=O)CSc1nnc(-c2ccccc2F)n1N`, the inhibition was 11.7% (inactive).

In the case of `CC1(C)CC(O)C(C(O)c2cccc([N+](=O)[O-])c2)C(C)(C)N1` (centres undefined), the inhibition is -4.29% (inactive).

Turning to `COC(=O)C1=C(C)N(Cc2ccc(C)cc2)C(=O)/C1=C\c1ccc(O)c(OC)c1`, the inhibition was -0.65% (inactive).

As for `COC(=O)C1=C(C)N(CCc2ccc(OC)c(OC)c2)C(=O)/C1=C\c1ccc(O)cc1`, the inhibition is 27.5% (inactive).

Consider `COC(=O)C1=C(C)N(Cc2ccco2)C(=O)/C1=C\c1ccc([N+](=O)[O-])cc1`, for which the inhibition was 40.1% (inactive).

Regarding `CCOc1cc(/C=C2\C(=O)N(Cc3ccc(C)cc3)C(C)=C2C(=O)OC)ccc1O`, the inhibition was 13.1% (inactive).

For the compound `Cc1cccc(C(C)C)c1NC(=O)COC(=O)c1cc2ccccc2oc1=O`, the inhibition was 4.05% (inactive).

With `CCOC(=O)C1CCN(C(=O)Cn2nc(C)n3nc(-c4ccc(OC)cc4)cc3c2=O)CC1`, the inhibition was 4.91% (inactive).

For the compound `CCOC(=O)C(O)(CC(=O)c1ccc(Cl)cc1)C(=O)OCC`, the inhibition is 3.02% (inactive).

On to `OCCn1c(-c2ccccc2)csc1=Nc1ccccc1`, for which the inhibition was 7.22% (inactive).

For the compound `CCn1c(-c2ccccc2)csc1=Nc1ccc(S(=O)(=O)O)cc1`, the inhibition was 9.33% (inactive).

For `CCOC(=O)CC1CCCCN1C(=O)CCCn1nnnc1CN1CCOCC1` (centres undefined), the inhibition was 7.71% (inactive).

For `CCOC(=O)N1CCN(C(=O)COc2ccc([N+](=O)[O-])cc2)CC1`, the inhibition was -2.93% (inactive).

For `O=C(COc1ccc2ccccc2c1)N1CCN(C(=O)c2cccnc2)CC1`, the inhibition was 8.31% (inactive).

Regarding `O=C(COc1ccc2ccccc2c1)N1CCCC1`, the inhibition was 7.41% (inactive).

On to `Cc1cccc(OCC(=O)N2CCN(C(=O)Cc3ccccc3)CC2)c1`, for which the inhibition is 8.65% (inactive).

For `Cc1ccc(OCC(=O)N2CCN(C(=O)c3ccc([N+](=O)[O-])cc3)CC2)cc1`, the inhibition was 4.34% (inactive).

Take `Cc1cccc(OCC(=O)N2CCN(C(=O)COc3ccc(Cl)cc3)CC2)c1`: the inhibition is 9.73% (inactive).

Consider `CCn1ccnc1CN(C)C(=O)C1CCC(=O)N(Cc2cccc(C(F)(F)F)c2)C1` (centres undefined), for which the inhibition is 4.11% (inactive).

For the compound `COc1cc(NC(=O)COC(=O)CNS(=O)(=O)c2ccc(F)c(F)c2F)cc(OC)c1`, the inhibition was 9.27% (inactive).

On to `COc1ccc(-n2nc(C(=O)NCC(=O)NCCN(C)C)c3ccccc3c2=O)c(OC)c1`, for which the inhibition is 8.96% (inactive).

On to `Cc1nn(C)cc1CNC(=O)/C=C/c1cnn(C)c1`, for which the inhibition is -2.3% (inactive).

In the case of `O=[N+]([O-])c1ccc(N2CCCCC2)nc1N1CCCCC1`, the inhibition was 2.43% (inactive).

Consider `O=C(COC(=O)C1CCN(c2ccc(C(F)(F)F)cn2)CC1)NCc1ccccc1`, for which the inhibition was 2.35% (inactive).

In the case of `CC12CCC(=O)N1C(C(=O)OCC(=O)Nc1ccc(S(N)(=O)=O)cc1)CS2` (centres undefined), the inhibition was 0.82% (inactive).

Regarding `N#Cc1ccc(-c2csc(NC(=O)c3ccc(N4C(=O)CCC4=O)cc3)n2)cc1`, the inhibition is 6.12% (inactive).

Consider `CCCCOc1ccc(/C=c2\sc3ncnn3c2=O)cc1`, for which the inhibition is 8.68% (inactive).

As for `O=c1/c(=C/c2cccc3ccccc23)sc2ncnn12`, the inhibition is 17.9% (inactive).

`CN1CCN(C(=O)CN(C)S(=O)(=O)c2cc(Cl)ccc2Cl)CC1`: the inhibition is 1.86% (inactive).

For the compound `COc1ccccc1CNCC(=O)Nc1ccc(C#N)cc1`, the inhibition is 31.8% (inactive).

For the compound `O=C(CNCc1ccco1)Nc1ccccc1-n1cccc1`, the inhibition is 12.8% (inactive).

Consider `COc1ccc(CNCC(=O)Nc2ccccc2-n2cccc2)cc1`, for which the inhibition was 36.5% (inactive).

For `O=C1CN(C(=O)CNCc2ccccc2)c2ccccc2N1`, the inhibition is 23.4% (inactive).

`COc1ccccc1CNCC(=O)Nc1ccc(C(F)(F)F)cc1`: the inhibition is 25% (inactive).

As for `COc1ccccc1CNCc1ccc(C)cc1`, the inhibition was 7.48% (inactive).

`COc1ccccc1CNC(=O)Cc1ccc(C)cc1`: the inhibition was 4.63% (inactive).

In the case of `COc1ccccc1CNC(=O)CNC(=O)N1CC(=O)Nc2ccccc21`, the inhibition is 10.5% (inactive).

With `O=CNc1ccccc1Oc1ccccc1`, the inhibition was 8.55% (inactive).

For the compound `Cc1ccc(N(C(=O)c2snc(C(N)=O)c2N)C(C(=O)NC2CCCC2)c2ccc(C)o2)cc1` (centres undefined), the inhibition is 2.21% (inactive).

As to `CC(=O)c1ccc(NC(=O)CSc2nnc(C3CC3)n2C)cc1`, the inhibition was -6.69% (inactive).

As to `O=C(CSc1cn(CCNC(=O)c2ccc3ccccc3c2)c2ccccc12)NCc1ccco1`, the inhibition is 11.1% (inactive).

On to `CC(C)C(=O)Nc1ccc2c(c1)nc1n2CCSC1`, for which the inhibition was 5.79% (inactive).

Consider `Cc1ccccc1OCC(O)CN1CCC(C)CC1` (centres undefined), for which the inhibition was 8.53% (inactive).

Consider `CC1CCN(CC(O)COc2ccc(OCC(O)CN3CCC(C)CC3)cc2)CC1` (centres undefined), for which the inhibition is 15.7% (inactive).

Consider `Cn1ccnc1C(=O)c1cc(SCC(=O)N2CCOCC2)nc2ccccc12`, for which the inhibition is -0.39% (inactive).

As to `S=C1SC2(CCCCCC2)NC2=C1CCCCC2`, the inhibition was 8.68% (inactive).

For the compound `CCOC(=O)CCSc1nc(C)c2cc(C)ccc2n1`, the inhibition was 5.59% (inactive).

As to `Cc1c(O)ccc2c(=O)c(Oc3ccccc3)coc12`, the inhibition was 9.78% (inactive).

On to `Cc1ccc(Oc2coc3cc(OC(=O)c4cccs4)ccc3c2=O)cc1`, for which the inhibition was 1.09% (inactive).

As to `CC1NC(=O)c2cc3ccccc3cc2-n2c1nc1cc(Cl)ccc1c2=O` (centres undefined), the inhibition is 9.82% (inactive).

Turning to `CC(Oc1ccc(Cl)cc1)C(=O)Nc1ccccc1N1CCOCC1` (centres undefined), the inhibition was 2.3% (inactive).

Take `NN1C(=O)/C(=C2/Sc3ccccc3N2CCCS(=O)(=O)O)SC1=S`: the inhibition was 12.5% (inactive).

In the case of `CCN1/C(=C2/SC(=S)NC2=O)Sc2ccccc21`, the inhibition is 1.71% (inactive).

Take `CCOC(=O)N1CCN(S(=O)(=O)c2c(C)nc3sccn3c2=O)CC1`: the inhibition was 8.06% (inactive).

For the compound `O=C1/C(=C\c2ccc([N+](=O)[O-])cc2)CCc2ccccc21`, the inhibition was 2.14% (inactive).

Consider `COc1ccc(C=C2CS(=O)(=O)CC(=Cc3ccc(OC)cc3)C2=O)cc1`, for which the inhibition was 8.37% (inactive).

As for `O=[N+]([O-])c1ccc(N2CCN(S(=O)(=O)c3ccc(Cl)c(Cl)c3)CC2)cc1NCCN1CCOCC1`, the inhibition was -6.11% (inactive).

Consider `COc1ccc2o/c(=N\O)c(C(=O)Nc3ccc(C)cc3)cc2c1`, for which the inhibition was 6.76% (inactive).

For the compound `COc1ccccc1NC(=O)c1cc2ccc(O)cc2o/c1=N\O`, the inhibition was 16.6% (inactive).

As for `CCOC(=O)C1=CN(Cc2cccc(-c3ccc(F)cc3)c2)S(=O)(=O)N(C)C1C` (centres undefined), the inhibition was 8.9% (inactive).

Turning to `Cc1cc(C)nc(Nc2ccc(Cl)cc2C)n1`, the inhibition is 4.71% (inactive).

Turning to `Cc1nc2sc(C(c3cccs3)N3CCC4(CC3)OCCO4)c(O)n2n1` (centres undefined), the inhibition is 1.65% (inactive).

Take `Cc1cc(C)c2ccc(=O)n(CC(=O)N/N=C/c3ccccc3Cl)c2n1`: the inhibition was 5.91% (inactive).

As for `COc1cc2[nH]c3ccccc3c2cc1C`, the inhibition was -5.8% (inactive).

`Cc1ccc(C)c2c1[nH]c1ccccc12`: the inhibition was 10.6% (inactive).

In the case of `Cc1ccc(C(C)C)c(OC/C(O)=C(\C#N)c2nc3ccccc3[nH]2)c1`, the inhibition was 6.88% (inactive).

For `CC1(C)C(c2ccccc2)=[N+]([O-])C2(CCCCC2=O)N1O` (centres undefined), the inhibition is 1.13% (inactive).

Consider `CCOC(=O)C1CCN(S(=O)(=O)CCNC(=O)c2ccc(F)cc2)CC1`, for which the inhibition was 6.46% (inactive).

Regarding `O=S(=O)(O)c1cccc2c(N=Nc3ccc(O)c4ncccc34)cccc12`, the inhibition is 18.4% (inactive).

In the case of `O=[N+]([O-])c1ccc(N=Nc2ccc(O)cc2O)cc1`, the inhibition is 7.64% (inactive).

On to `O=S(=O)(O)c1cc(O)ccc1O`, for which the inhibition is 4.04% (inactive).

Turning to `Oc1ccc(N=Nc2ccc(Br)cc2)c(O)c1`, the inhibition was 12.2% (inactive).

Consider `O=C(Cc1ccc(F)cc1)NC(Cc1c[nH]c2ccccc12)C(=O)O` (centres undefined), for which the inhibition was -3.39% (inactive).

With `Cc1c(Cl)cnc(NC(=O)CSc2nnnn2C)c1Cl`, the inhibition was 3.41% (inactive).

Regarding `CN(C)CCCN1c2ccccc2Sc2ccc(Cl)cc21`, the inhibition is 22% (inactive) and 17.9% (inactive).

Consider `CC(=O)c1ccc2c(c1)N(CCCN(C)C)c1ccccc1S2`, for which the inhibition is 12.4% (inactive).

For the compound `OCCN1CCN(CCCN2c3ccccc3Sc3ccc(Cl)cc32)CC1`, the inhibition is 31.9% (inactive).

Consider `CN1CCN(CCCN2c3ccccc3Sc3ccc(C(F)(F)F)cc32)CC1`, for which the inhibition was 7.89% (inactive) and 12.7% (inactive) and 6.18% (inactive).

For `CNc1ccc(/C=C/C(=O)c2cccc3ccccc23)cc1[N+](=O)[O-]`, the inhibition was 1.28% (inactive).

Consider `CCN(C(=O)COC(=O)/C=C/c1c(C)nn(-c2ccccc2)c1C)C1CCS(=O)(=O)C1` (centres undefined), for which the inhibition is 5.67% (inactive).
